The values that follow come from the supplement of paper PMC10941209.

A number with no mark means an inactive call.

This test relates to Toxoplasma gondii RH 2F1 tachyzoites (intracellular in HFF). Put plainly: parasite survival relative to DMSO control; higher = less antiparasitic activity, active = 20 or less. Conditions: 1 µM; 72 h. The procedure, abridged: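 Survival is the β-galactosidase-derived signal from intracellular Toxoplasma gondii RH-2F1 tachyzoites, expressed as a percentage of infected wells treated with DMSO. HFF cells (5 × 10^3 cells/well, 96-well plates) were infected with 5 × 10^3 parasites in D2 medium for 3 h and then treated with compound at 1 μM for 72 h at 37°C in 5% CO2. After lysis, CPRG was added and absorbance at 570 nm was read at 30 min, with 2 or more biological replicates.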
As to `CC[C@@]1(O)C(=O)OCc2c1cc1n(c2=O)Cc2cc3c([N+](=O)[O-])cccc3nc2-1`, the parasite survival was 57.5%. Take `CC(C)Oc1cccc(NC(=O)c2ccccc2C(F)(F)F)c1`: the parasite survival is 74.1%. On to `NC(=O)c1cnc2ccc(S(=O)(=O)c3ccccc3)cc2c1Nc1ccc(O)cc1`, for which the parasite survival is 43%. On to `O=S(=O)(NCB(O)O)c1ccc(-c2nnn[nH]2)cc1C(F)(F)F`, for which the parasite survival was 34.1%. Next, `NC[C@H]1OB(O)c2c(OCCCO)cccc21`: 54.2%. For `Cc1c(F)cccc1NC(=O)Nc1ccc(Cl)c(S(=O)(=O)[C@H]2CCCNC2)c1O`, the parasite survival is 73.2%.

On to `NCCCc1ccccc1C(=O)Nc1ncc([N+](=O)O)s1`, for which the parasite survival is 47.9%. For the compound `CC(N)C12CC3CC(CC(C3)C1)C2` (centres undefined), the parasite survival was 78.3%. As for `Nc1ccc2oc(=O)ccc2c1I`, the parasite survival was 80.5%. The figure for `CC(C)CCN1C(=O)C(C2=NS(=O)(=O)c3cc(NS(C)(=O)=O)ccc3N2)=C(O)[C@@H]2[C@H]3CC[C@H](C3)[C@@H]21` is 72.3%; for `O=C(O)CSc1cc(NS(=O)(=O)c2cccc3cccnc23)c2ccccc2c1O` it is 60.2%.

For `O=C(NCc1cccc2ccccc12)c1cccs1`, the parasite survival is 32%. Take `Fc1ccc2c(/C=C/c3nnn[nH]3)c[nH]c2c1`: the parasite survival was 47.3%. `C=CCc1cc(Cc2cnc(N)nc2N)cc(OC)c1O`: the parasite survival was 29.8%. Take `N#Cc1cc([N+](=O)[O-])ccc1Oc1ccccc1Cl`: the parasite survival is 69%. Take `O=c1ccc2ncc(=O)n3c2n1CC3CN1CCC(NCc2cc3c(cn2)OCCC3)CC1` (centres undefined): the parasite survival is 44.7%.

As to `COc1ccc2nc(-c3ccccc3)cc(O)c2c1`, the parasite survival was 6.87% (active). `O=C(/C=C/n1cnc(-c2cc(C(F)(F)F)cc(C(F)(F)F)c2)n1)NNc1cnccn1`: the parasite survival is 20.8%. For the compound `CSc1ccc2c(c1)C(N1CCN(C)CC1)Cc1ccccc1S2` (centres undefined), the parasite survival is 34.5%. The figure for `O=c1cc(NCCCN[C@@H]2CCOc3c(Br)cc(Br)cc32)[nH]c2ccsc12` is 30.7%. As for `COc1ccc2c(c1)cc(CNC(=O)c1cc3ccccc3o1)n2CC(=O)O`, the parasite survival was 64.2%. In the case of `N#Cc1c(F)c(Cl)c(NCc2ccccc2)c(C#N)c1F`, the parasite survival is 31.9%.

`Cc1cc(C)n2nc(C(=O)NS(=O)(=O)c3c(C)cccc3OC(F)(F)F)nc2n1`: the parasite survival was 45.7%.

As to `COc1c(F)c(F)cc2c(=O)c(C(=O)O)cn(C3CC3)c12`, the parasite survival was 63.8%.
